CtBP-E1A inh: inhibitors of CtBP/E1A interaction. AlphaScreen GST-E1A/His-CtBP binding, 1536-well; hits give low values. activity change, % (test concentration not listed). 340,000 tested, 0.49% active. AID 651724; in the data active means activity change below about -65%; inconclusive means mostly about -30% to -63%; further: on the % scale 0 is the no-effect control and ±100 the full control effect
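AlphaScreen with 125 nM GST-E1A and 125 nM His-CtBP (5X stocks) in Tris pH 8.0, 300 mM NaCl, BSA, Tween 20, TCEP. Compounds preincubated 2 h at 37 deg C, then glutathione donor/nickel acceptor beads added for 1 h at 37 deg C in dark.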
BAZ2B block: BAZ2B (human) inhibition; Potency, µM (highest dose often 114 µM), inactives show at the top dose activity change, negative = inhibition, usual class: inhibitors; 360,000 tested, 4.4% active; Q9UIF8; AlphaScreen BAZ2B-H3K14Ac peptide displacement; AID 504333; further: potency means the concentration at half of the fitted maximal effect; on the % scale 0 is the no-effect control and ±100 the full control effect; nearly all actives have a fitted effect of over 60% in size
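Inhibition is scored as reduced AlphaScreen emission. The BAZ2B/b-H3(5-23)K14Ac complex (50 nM each) in PBS pH 7.4, 0.01% Tween-20 meets compound (up to 110 uM) for 30 min at RT before bead addition.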
HP1b binding inh: inhibitors of HP1-beta chromodomain binding to methylated histone tails; AlphaScreen HP1-beta / biotin-H3K9me3 peptide binding; Potency, µM (titrated, usually from 114 µM), for the others: at the top dose activity change, negative = inhibition, actives largely listed as inhibitors; 390,000 tested, 0.56% active; further: potency means the concentration at half of the fitted maximal effect; nearly all actives have a fitted effect of over 70% in size
Target sequence (P83916 whole entry, looked up): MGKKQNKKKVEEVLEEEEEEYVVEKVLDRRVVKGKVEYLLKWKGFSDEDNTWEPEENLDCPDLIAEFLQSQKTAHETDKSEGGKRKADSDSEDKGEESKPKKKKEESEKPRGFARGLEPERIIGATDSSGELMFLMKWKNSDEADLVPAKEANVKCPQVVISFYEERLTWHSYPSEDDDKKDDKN
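HP1-beta protein (50 nM final) preincubated 30 min at room temperature with biotinylated H3(1-18)K9me3 peptide (50 nM) in PBS pH 7.4, 0.01% Tween-20, then compound added for 30 min. AlphaScreen streptavidin donor/nickel chelate acceptor beads (10 ug/mL final), 30 min dark, luminescence read.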
Six1-Eya2 blk: Six1/Eya2 interaction inhibition | Q15475+O00167 | AlphaScreen GST-Six1/His-Eya2 binding, biochemical; hits give low values | activity change, % (no concentration beside the values) | 360,000 tested, 0.56% active | AID 651725; in the data active means activity change below about -65%; inconclusive means mostly about -30% to -63%; further: on the % scale 0 is the no-effect control and ±100 the full control effect
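AlphaScreen with GST-Six1 and His-Eya2 (5X mix: 250 nM and 500 nM), glutathione donor and nickel acceptor beads; buffer 50 mM Tris pH 8.0, 300 mM NaCl, 1 mM TCEP; 1 h at 37 C in the dark.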
JMJD2A Tudor: inhibitors of human JMJD2A Tudor domain. AlphaScreen JMJD2A-Tudor / H3K4me3 peptide binding. Potency, µM (series often up to 114 µM), without a hit: at the top dose activity change, negative = inhibition, most hits filed as inhibitors. 390,000 tested, 4.4% active. AID 504339; further: potency means the concentration at half of the fitted maximal effect; on the % scale 0 is the no-effect control and ±100 the full control effect; nearly all actives have a fitted effect of over 50% in size
G9a block: blocks human histone lysine methyltransferase G9a; G9a H3K9 monomethylation, AlphaScreen, 2 h; Q96KQ7; Potency, µM (titrated, usually from 102 µM), without a hit: at the top dose activity, negative = inhibition, hits mostly inhibitors; 350,000 tested, 8.8% active; further: potency means the concentration at half of the fitted maximal effect; on the % scale 0 is the no-effect control and ±100 the full control effect; nearly all actives have a fitted effect of over 75% in size
Target sequence (Q96KQ7 913-1193 limits assumed): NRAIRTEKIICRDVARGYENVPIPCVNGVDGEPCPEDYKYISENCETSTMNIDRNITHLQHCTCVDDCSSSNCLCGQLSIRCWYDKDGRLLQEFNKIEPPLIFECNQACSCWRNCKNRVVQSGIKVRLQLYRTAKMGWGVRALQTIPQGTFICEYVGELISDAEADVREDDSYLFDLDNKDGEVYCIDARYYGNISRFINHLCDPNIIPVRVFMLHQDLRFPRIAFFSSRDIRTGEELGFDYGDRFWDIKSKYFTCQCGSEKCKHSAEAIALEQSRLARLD
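G9a (20 nM) was preincubated 15 min with compound, then reacted 2 h at room temperature with 500 nM biotin-H3K9 peptide and 20 µM SAM. Monomethyl-H3K9 detected by AlphaScreen using anti-H3K9me1 antibody.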
Starred values were filed as active, the others as inactive; ? = inconclusive; / = not tested or not shown; ! = a repeat was not active; [ ] = remark or other dose. Rows were chosen to be rich in hits. Some 10% of all compounds tested hit in one or more screens of this group. Unless noted, the call rests on the fitted dose curve; in most records, active means well fitted inhibition curve with a large enough effect; inconclusive means small, poorly fitted or top-dose-only effect; inactive means no such curve, though single readings can be large or run the other way.

SMILES	CtBP-E1A inh	BAZ2B block	HP1b binding inh	Six1-Eya2 blk	JMJD2A Tudor	G9a block
S=C(NCc1ccc2[nH]c3c(c2c1)CCCC3)Nc1ccccc1	-1	32µM*	?	?	35µM*	?
CCC1CN(C(=O)N2CCC(C(=O)Nc3cc(C)ccc3C)CC2)c2ccccc2O1 (stereo unspecified)	/	79µM*	10%	/	?	-38%[59 µM]
Cn1nc(C(=O)Nc2ccc(Cl)c(S(=O)(=O)N3CCOCC3)c2)c2ccccc2c1=O	-25	3%	30%	-29	-21%	6%[12.7 µM]
Cc1cc2nc(-c3ccc(Br)cc3)cc(C(F)(F)F)n2n1	/	10%	7%	/	-2%	11%[59 µM]
Cc1ccc2c(CC(=O)Nc3ccc(S(=O)(=O)N4CCCCC4C)cc3)coc2c1 (stereo unspecified)	/	-22%	0%	/	-22%	?
CC1=C(C(=O)O)N2C(=O)C(NC(=O)c3ccc(F)cc3)C2SC1 (stereo unspecified)	/	-33%	22%	-4	?	0.89µM*
COc1ccc(C(C)C)cc1S(=O)(=O)NCCCn1ccnc1	-13	-26%	34%	1	-12%	20%
COc1ccc([N+](=O)[O-])cc1/C=N/Nc1nn[nH]n1	-28	?	16%	-8	-6%	45µM*
COc1ccc(-c2cc(C(C)=O)c(C)n2CCC(=O)NCc2ccc(F)cc2)cc1	/	79µM*	34%	/	-17%	?
O=C(NCCCCNC(=O)c1ccccc1F)c1ccccc1F	-2	-2%	23%	3	-10%	30%
CCOc1ccc(C(C)=O)cc1N1C(=O)C2C(C1=O)C1C=CC2C12CC2 (stereo unspecified)	10	50µM*	29%	-1	-1%	-9%
S=c1cn[nH]c2ccccc12	-2	/	89µM*	-5	4.5µM*	/
CCc1ccccc1NC(=O)C1CCCN(c2ncnc3onc(C)c23)C1 (stereo unspecified)	/	10%[57.1 µM]	30%	/	3%	-4%[59 µM]
COC(=S)N/C(=N\S(=O)(=O)c1ccc(Cl)cc1)c1ccccc1	2	-21%	-15%	2	-26%	25µM*
Cc1ccc(-c2noc(-c3ccc(NCc4ccco4)c([N+](=O)[O-])c3)n2)cc1	/	-21%	49%	/	-14%	-13%[59 µM]
Fc1ccc(Nc2c(-c3c[nH]c4ccccc34)nc3ccccn23)cc1	/	?	?	/	35µM*	?
COC(=O)c1[nH]c2ccccc2c1NC(=O)Oc1ccccc1	-9	-31%	9%	-7	-28%	10µM*
CCCCOc1ccccc1C1NC(=O)NC(C)=C1C(=O)OCCOCC (stereo unspecified)	9	7%	27%	0	-13%	1%
O=C(CSc1nc2ccccc2c(=O)n1CCC(=O)N1CCN(c2ccccc2)CC1)NCC1CCCO1 (stereo unspecified)	-10	-24%	-3%	0	56µM*	-13%[59 µM]
CN(C)C(=O)c1ccc(N=Nc2c(O)c3ccccc3[nH]c2=O)cc1	-19	/	-13%	-19	-16%	/
COc1ccc(C2Nc3ccccc3C(=O)N2Cc2ccco2)cc1COc1ccc(NC(C)=O)cc1 (stereo unspecified)	-3	-6%	8%	-12	89µM*!	?
O=C1c2cccc3cccc(c23)C(=O)N1/N=C/c1ccc(O)cc1O	5	6%	18%	-13	-26%	8%[59 µM]
O=Cc1ccc2noc(-c3ccc(Cl)cc3)c2c1	-3	-5%	23%	2	-6%	22µM*
COc1cc2c(cc1OC)CN(CCOc1ccc(Br)cc1)CC2	/	-24%	24%	-15	-25%	-19%
Cc1ccc(S(=O)(=O)C2(C(=O)Nc3ccc(Cl)c(C(F)(F)F)c3)CC2)cc1	/	33%	71%	/	12%	21%[59 µM]
SMILES	CtBP-E1A inh	BAZ2B block	HP1b binding inh	Six1-Eya2 blk	JMJD2A Tudor	G9a block
O=C(O)CN1C(=O)/C(=C\c2cccc(OCc3ccc(Cl)cc3Cl)c2)SC1=S	-2	79µM*	?	-16	50µM*	/
COC(=O)/C=C1\SC(=Nc2ccc(Cl)c(Cl)c2)NC1=O	/	-17%	19%	4	-19%[11.4 µM]	13%[59 µM]
COc1ccc(-n2cc(C(=O)N(C)c3cc(C)ccc3OC)c3ccccc3c2=O)cc1	/	?	25%	/	-13%	?
CCOc1ccccc1C(=O)Nc1nc2c(s1)CC(C)CC2 (stereo unspecified)	/	3%	0%	/	-13%	10µM*
Cc1cc(-c2ccc(C(C)C)c(S(=O)(=O)N3CCN(c4ccccc4)CC3)c2)on1	-26	?	-12%[57 µM]	-24	?	-17%
O=C(/C=C/c1ccccc1)n1cnnc1SC/C=C/c1ccccc1	-2	9%	47%	-16	20%	20µM*
CSc1nc(SCCO)c2sc3nc(-c4ccco4)c4c(c3c2n1)CC(C)(C)OC4	4	32µM*	15%	-5	?	?
O=S1(=O)CC(N2CCC(c3ccccc3)CC2)CN1Cc1ccc(F)cc1 (stereo unspecified)	-9	/	/	-1	/	/
CC(=O)C1=C(O)C(=O)N(CCCn2ccnc2)C1c1ccc(Br)cc1 (stereo unspecified)	3	?	24%	3	-18%	?
Cc1cc(-c2ccc(S(=O)(=O)NCc3ccccc3Cl)s2)on1	/	15%	27%	/	-3%	-6%[59 µM]
Cc1ccc(-c2nn(-c3ccccc3)cc2C=O)o1	-5	-12%	-7%	-6	-35%	40µM*
O=C(CSc1oc(-c2ccccc2)nc1S(=O)(=O)c1ccc(Cl)cc1)c1ccccc1	/	-6%	3%	/	?	11µM*
COc1ccccc1-c1cc(N)n[nH]1	-3	-10%	-29%	5	-20%[11.4 µM]	12%
COc1cc(C(=O)NNC(=O)c2ccc3c(c2)OCCO3)cc(OC)c1OC	-3	/	38%	1	-12%	/
COc1ccccc1NC(=O)C(C)OC(=O)C(C)SCC(=O)Nc1ccc(C)cc1 (stereo unspecified)	8	11%	25%	-6	-10%	35µM*
O=C(O)C(C(=O)/C=C/c1ccco1)=C1SCCS1	11	50µM*	71µM*	-23	56µM*	?
O=C(CNC(=O)c1cccc(F)c1)N/N=C/c1cc(Br)ccc1OC(=O)/C=C/c1ccco1	-88*	-36%	1%	-88*	-18%	?
Cc1ccc(S(=O)(=O)NNC(=O)c2sc(NS(=O)(=O)c3ccccc3)nc2C)cc1	0	-23%	24%	-4	-2%	-14%
COc1ccc(Nc2nc(C)nc(N)c2S(=O)(=O)c2ccccc2)cc1	/	-17%	25%	/	-4%	0%[59 µM]
COc1cc(NC(=O)CCc2ccccc2)nc(OC)n1	3	12%	26%	1	4%	9%[59 µM]
CC1CCN(c2oc(-c3cccs3)nc2S(=O)(=O)c2ccc(Cl)cc2)CC1	/	?	?	/	?	7.9µM*
Cc1cc(NC(=O)CCNS(=O)(=O)c2cccc3nsnc23)ccc1Br	/	-15%	18%	/	-26%	?
Cc1cccn2c(=O)c3cc(C#N)c(=N)n(CCN4CCOCC4)c3nc12	-2	50µM*	1%	9	7%[11.4 µM]	19%

Compound activity: PubChem, National Center for Advancing Translational Sciences (NCATS)
